High-throughput results as filed in PubChem BioAssay.
A selection follows.
aSyn UTR act: Activators via SNCA 5'UTR binding, MLPCN; alpha-synuclein 5'UTR reporter, activators screen; activity score, % (tested at 7.5 µM), hits read low; 300,000 compounds, 7.1% hits; in the data active means activity score below about -60%
Numbers without * were called inactive.

SMILES	aSyn UTR act
O=C1C[C@H]2[C@H](CO)[C@@H](OC(=O)c3ccc(-c4ccccc4)cc3)C[C@H]2O1	-87*
O=C(/C=C/c1ccc(F)cc1)N1CCCc2ccccc21	-65*
Cc1cc(C)nc(NC(=O)/C=C/c2cccs2)c1	-155*
Cc1ccc(C(=O)N=c2sccn2C)cc1S(=O)(=O)N1CCOCC1	-160*
O=C(COc1ccc(Br)cc1)Nc1ccc(-c2nnc(-c3ccco3)o2)cc1	-80*
CCN(CC)S(=O)(=O)c1ccc(Nc2nc3ccccc3n3nnnc23)cc1	-87*
O=C1C(=O)N(c2ccccc2)C(c2ccccc2[N+](=O)[O-])/C1=C(\O)c1ccccc1 (stereo not drawn)	-93*
CC[n+]1c(/C=C/Nc2ccccc2)sc2ccccc21	-83*
Cc1cccc(-n2cnc3cc(C(=O)N4CCCCC4)ccc32)c1	-74*
Cc1cccc(NC2=NC(C)(C)N=C(N)N2)c1	98
Cc1ccc2nc(-c3ccc4c(c3)OCCO4)cn2c1	110
Cn1c(=O)c2c(nc(SCCN3CCOCC3)n2Cc2ccc(F)cc2)n(C)c1=O	-130*
Brc1ccc(-c2csc(-c3c[nH]c4ccccc34)n2)cc1	-183*
COc1ccc(C2=NN(c3ccccc3)C(c3ccc(OC)c(OC)c3)C2)cc1 (stereo not drawn)	-76*
CC(=O)Nc1ccc(SCCCC(=O)c2ccccc2)cc1	-161*
Cc1cccc(OCCn2c(=O)n(C)c3ccccc32)c1	-162*
CCOc1ccc(/C=C/C(=O)c2c(O)cc(C)oc2=O)cc1	-182*
O=C(c1cc(COc2c(F)cccc2F)on1)N1CCCCCC1	-99*
O=C(CSCc1ccccc1)Nc1ccc2c(c1)OCO2	-154*
CCc1ccc(NC(=O)C(=O)c2cn(CC(=O)N3CCCCC3)c3ccccc23)cc1	-70*
COc1ccc(Cc2nc3ccc(C(=O)N4CCCC4)cc3o2)cc1	-155*
Cc1cc(C)n(-c2ccc(C(=O)OCc3ccccc3)cc2)n1	-68*
CC(C)(C)N(Cc1ccccc1)C(=O)CN1C(=O)c2ccccc2C1=O	-97*
CCN(CC)c1ccc(/C=N/N=C(N)N)c(O)c1	87
COc1ccc(N(CC(=O)Nc2ccc3c(c2)OCCO3)S(C)(=O)=O)c(OC)c1	-71*
SMILES	aSyn UTR act
COc1ccc(C2C(O)C(c3c[nH]c4ccccc34)=NN2C(=O)CCl)cc1 (stereo not drawn)	108
CCCc1ccc(Oc2cc(C)nc(N3CCOCC3)n2)cc1	-63*
N/C(=N\OC(=O)c1ccco1)c1ccc(Cl)cc1	-210*
COc1ccccc1C(=O)NNC(=O)c1ccc(F)cc1	-92*
Oc1cccc(/C=N/N2CCN(c3ccccn3)CC2)c1	-76*
Cc1ccnc(NC(=O)c2ccccc2NC(=O)c2ccc(Cl)cc2Cl)c1	69
CCCC(=O)Nc1ccc(-c2cn3cccnc3n2)cc1	-85*
COC(=O)N1CCc2c(sc(NC(=O)C3COc4ccccc4O3)c2C(N)=O)C1 (stereo not drawn)	-137*
COc1ccc(-c2csc(N)n2)cc1	-101*
C(=N\Nc1nc2ccccc2[nH]1)/c1cccc2cccnc12	73
O=C(/C=C/c1ccc(S(=O)(=O)NCc2ccco2)cc1)NCc1ccccc1Cl	-72*
NC(=O)c1c(NC(=O)c2cccnc2)sc2c1CCCCC2	-177*
N#Cc1nc(-c2ccc(OCc3ccccc3Cl)cc2)oc1NCCCn1ccnc1	-65*
C/C(=N\NC(=O)c1ccncc1)c1cccc(NC(=O)c2ccc(C(C)(C)C)cc2)c1	-123*
Cc1[nH]c2ccccc2c1C(=O)CSc1nc2ccccc2[nH]1	-100*
COC(=O)c1cnn(-c2cc(Oc3ccccc3)ncn2)c1N	-127*
CCOC(=O)N1CCN(C(=O)c2cc(COc3cccc(C(F)(F)F)c3)on2)CC1	-92*
Clc1ccccc1/C=N/NC1=Nc2cccc3cccc1c23	-230*
O=C(CNS(=O)(=O)c1ccc2ccccc2c1)OCc1csc(-c2ccccc2)n1	-62*
COc1ccccc1C(=O)Nc1nnc(SCC(=O)NCc2ccco2)s1	-67*
Cn1c(C(=O)N2CCc3ccccc3C2)cc2oc3ccccc3c21	-137*
COc1ccc(C2C(=O)c3ccccc3C2=O)cc1	-83*
O=C(c1cc(-c2cccs2)on1)N1CCCc2ccccc21	-79*
O=C(Nc1n[nH]c(=S)s1)c1ccc2ccccc2c1	-115*
Cn1c(CN2CCCC2)nc2cc(NC(=O)c3ccc(Cl)cc3)ccc21	-63*
SMILES	aSyn UTR act
COc1cc(Cl)ccc1OCc1cc(C(=O)N(C)Cc2cccc3cnccc23)no1	-77*
CNc1nc(C)nc(-c2ccccc2O)n1	-75*
O=S(=O)(C/C(=C/CO)S(=O)(=O)c1ccccc1)c1ccccc1	-71*
O=C(CSc1nc2ccccc2o1)N/N=C/c1ccco1	-82*
CCOC(=O)c1c(NC2=NS(=O)(=O)c3ccccc32)sc2c1CCCCC2	-63*
Cc1occc1C(=O)NCCc1ccc(Cl)cc1	-125*
COc1ccc(Cc2nnc(-c3ccccc3)o2)cc1	-94*
Cc1cc(C(=O)CSc2nc3ccccc3c(=O)[nH]2)c(C)n1CC1CCCO1 (stereo not drawn)	-115*
